Results published in PubChem BioAssay (NCI).
About 79,000 compounds went through this panel and 15% of them were active in at least one assay; those are over-represented in the sample as a whole. Active and inactive are the calls of the source. Cut-off read from the data, not from the text of the source: active = growth inhibition above about 70%; inactive = the rest.

Tests used:
[1] = NCI Yeast Anticancer Drug Screen. Data for the rad52 strain (AID 147);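 note: 0% = growth of vehicle-treated control cultures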; conditions: S. cerevisiae rad52 mutant growth inhibition, stronger effect = higher value
How it was run: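 Measured: yeast growth inhibition. System: strain with a defined DNA damage repair alteration. Reference: vehicle-treated control cultures.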

[2] = NCI Yeast Anticancer Drug Screen. Data for the wt1 strain (AID 149);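 note: 0% = growth of vehicle-treated wt1 cultures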; conditions: S. cerevisiae wt1 strain (SPY 50644) growth inhibition, stronger effect = higher value
How it was run: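 Using yeast strain wt1, compound-induced growth inhibition was determined against vehicle-treated cultures.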

[3] = NCI Yeast Anticancer Drug Screen. Data for the rad50EPP+ strain (AID 151);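 note: 0% = growth of vehicle-treated control cultures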; conditions: S. cerevisiae rad50 mutant strain, stronger effect = higher value
How it was run: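 One strain with a rad50 alteration (rad50EPP+) was compound-treated, its growth then compared to that of vehicle controls.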

[4] = NCI Yeast Anticancer Drug Screen. Data for the mgt1 strain (AID 153); conditions: S. cerevisiae mgt1 mutant growth inhibition, stronger effect = higher value
How it was run: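 After exposure of the mgt1 yeast mutant to compound, growth was measured and reported as inhibition compared with vehicle controls.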

[5] = NCI Yeast Anticancer Drug Screen. Data for the rad50 strain (AID 155);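 note: 0% = growth of vehicle-only cultures of the same strain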; conditions: S. cerevisiae rad50 strain growth inhibition, stronger effect = higher value
How it was run: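 Relative growth inhibition (compound vs vehicle) was measured in yeast with a defined repair-gene alteration.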

[6] = NCI Yeast Anticancer Drug Screen. Data for the mec2-1 strain (AID 157); conditions: S. cerevisiae mec2-1 strain, stronger effect = higher value
How it was run: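 Test agents were screened against the mec2-1 yeast strain, with defined DNA repair or cell cycle alteration. Growth was scored as inhibition against vehicle-only controls.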

[7] = NCI Yeast Anticancer Drug Screen. Data for the rad14 strain (AID 159);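 note: 0% = growth of vehicle-treated control cultures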; conditions: S. cerevisiae rad14 strain growth inhibition, stronger effect = higher value
How it was run: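 Screen for anticancer potential: a yeast strain altered in DNA damage repair is grown with compound, and reduced growth is quantified against vehicle controls.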

[8] = NCI Yeast Anticancer Drug Screen. Data for the sgs1 mgt1 strain (AID 161);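 note: 0% = growth of cultures given vehicle only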; conditions: S. cerevisiae sgs1 mgt1 strain, stronger effect = higher value
How it was run: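 Genetically altered yeast, compound exposure, growth inhibition relative to vehicle.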

[9] = NCI Yeast Anticancer Drug Screen. Data for the CLN2oe strain (AID 163);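 note: 0% = growth of vehicle-only control cultures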; conditions: S. cerevisiae CLN2oe strain, stronger effect = higher value
How it was run: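 Here, growth inhibition in a cell-cycle-altered yeast strain after compound exposure was quantified against vehicle control growth.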

[10] = NCI Yeast Anticancer Drug Screen. Data for the cln2 rad14 strain (AID 165);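 note: 0% = growth equal to vehicle treated cultures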; conditions: S. cerevisiae cln2 rad14 strain, stronger effect = higher value
How it was run: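 Growth of compound-exposed yeast (cln2 rad14 genotype) measured and expressed as inhibition relative to vehicle.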

[11] = NCI Yeast Anticancer Drug Screen. Data for the bub3 strain (AID 167); conditions: S. cerevisiae bub3 mutant strain, stronger effect = higher value
How it was run: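 Screening used yeast with an engineered genetic alteration affecting cell cycle control. Compound-exposed cultures were compared with vehicle cultures, and reduced growth was taken as inhibition.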

[12] = NCI Yeast Anticancer Drug Screen. Data for the wt2 strain (AID 169);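 note: 0% = growth of vehicle-treated yeast cultures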; conditions: S. cerevisiae wt2 strain growth inhibition, stronger effect = higher value
How it was run: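 Genetically defined yeast strains from a DNA-repair/cell-cycle panel were used. Compound-exposed yeast growth was measured, and the inhibition was calculated relative to vehicle treatment.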

[13] = NCI Yeast Anticancer Drug Screen. Data for the mlh1 strain (AID 171);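 note: 0% = growth of vehicle-treated control cultures of the same strain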; conditions: S. cerevisiae mlh1 strain growth inhibition, stronger effect = higher value
How it was run: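 Here the genetically defined yeast mutant is grown with each compound, and the extent to which its growth falls below that of vehicle-exposed cells is reported.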

[14] = NCI Yeast Anticancer Drug Screen. Data for the sgs1 strain (AID 173);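 note: 0% = growth of vehicle-only control cultures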; conditions: S. cerevisiae sgs1 mutant, stronger effect = higher value
How it was run: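 Relative growth inhibition, referenced to vehicle, was determined in a yeast strain with a defined alteration affecting DNA damage repair or cell cycle control after compound exposure.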

[15] = NCI Yeast Anticancer Drug Screen. Data for the mlh1 rad18 strain (AID 175); conditions: S. cerevisiae mlh1 rad18 strain growth inhibition, stronger effect = higher value
How it was run: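 In this whole-cell yeast screen, a strain with altered DNA damage repair is challenged with compound, and its growth is measured against matched vehicle-treated controls.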

[16] = NCI Yeast Anticancer Drug Screen. Data for the rad18 strain (AID 177); conditions: S. cerevisiae rad18 mutant growth inhibition, stronger effect = higher value
How it was run: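 Screen uses a yeast strain with a defined lesion in DNA damage repair; compound effect is read as loss of growth compared to untreated vehicle cultures.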

[17] = at 5.0 µM (retest, dose inferred, filed as 0.5)
[18] = at 50.0 µM (retest, dose inferred, filed as 5.0)

Measured: growth inhibition

c1ccc2c(c1)-c1nc3ccccc3cc1C2N1CCOCC1 (stereo unspecified)
active: [3]; at 100.0 µM 77% | [5]; at 50.0 µM 72.7% | [8]; at 50.0 µM 70.5%
inactive: [1]; at 1.2 µM -2% | [1]; at 3.7 µM 1% | [1]; at 11.0 µM 4% | [1]; at 33.0 µM 8% | [1]; at 100.0 µM 16% | [2]; at 1.2 µM 1% | [2]; at 3.7 µM 2% | [2]; at 11.0 µM 4% | [2]; at 33.0 µM 2% | [2]; at 100.0 µM 5% | [3]; at 1.2 µM 6% | [3]; at 3.7 µM 25% | [3]; at 11.0 µM 51% | [3]; at 33.0 µM 68% | [4]; at 1.2 µM 0% | [4]; at 3.7 µM -1% | [4]; at 11.0 µM -1% | [4]; at 33.0 µM 3% | [4]; at 100.0 µM 17% | [5]; at 1.2 µM 0% | [5]; at 3.7 µM -1% | [5]; [17] -6% | [5]; at 11.0 µM 10% | [5]; at 33.0 µM 9% | [5]; [18] 55% | [5]; at 100.0 µM 17% | [6]; at 1.2 µM 1% | [6]; at 3.7 µM 1% | [6]; [17] 4% | [6]; at 11.0 µM 2% | [6]; at 33.0 µM 5% | [6]; [18] 8% | [6]; at 50.0 µM 13.2% | [6]; at 100.0 µM 17% | [7]; at 1.2 µM 0% | [7]; at 3.7 µM 0% | [7]; at 11.0 µM -1% | [7]; at 33.0 µM -4% | [7]; at 100.0 µM 21% | [8]; [17] -13% | [8]; [18] 65% | [9]; at 1.2 µM -6% | [9]; at 3.7 µM -2% | [9]; at 11.0 µM -10% | [9]; at 33.0 µM -8% | [9]; at 100.0 µM -3% | [10]; [17] -32% | [10]; [18] 13% | [10]; at 50.0 µM 3.95% | [11]; at 1.2 µM 3% | [11]; at 3.7 µM 6% | [11]; [17] 7% | [11]; at 11.0 µM -17% | [11]; at 33.0 µM 29% | [11]; [18] 34% | [11]; at 50.0 µM 49.2% | [11]; at 100.0 µM 27% | [12]; at 1.2 µM -1% | [12]; at 3.7 µM 1% | [12]; at 11.0 µM 2% | [12]; at 33.0 µM 7% | [12]; at 100.0 µM 26% | [13]; at 1.2 µM 3% | [13]; at 3.7 µM 3% | [13]; at 11.0 µM 3% | [13]; at 33.0 µM -10% | [13]; at 100.0 µM 28% | [14]; at 1.2 µM 2% | [14]; at 3.7 µM 4% | [14]; at 11.0 µM 8% | [14]; at 33.0 µM 18% | [14]; at 100.0 µM 38% | [15]; [17] -1% | [15]; [18] 47% | [15]; at 50.0 µM 61.1% | [16]; at 1.2 µM 7% | [16]; at 3.7 µM 5% | [16]; at 11.0 µM 12% | [16]; at 33.0 µM 11% | [16]; at 100.0 µM 6%

CC1(C)[C@@H]2CC[C@]1(C)[C@H](OC(=O)CSC#N)C2
active: [1]; at 33.0 µM 83% | [1]; at 100.0 µM 95% | [2]; at 100.0 µM 96% | [4]; at 33.0 µM 90% | [4]; at 100.0 µM 98% | [5]; [18] 98% | [5]; at 50.0 µM 99% | [5]; at 100.0 µM 96% | [6]; at 33.0 µM 86% | [6]; [18] 98% | [6]; at 50.0 µM 98% | [6]; at 100.0 µM 97% | [7]; at 100.0 µM 97% | [8]; [18] 97% | [8]; at 50.0 µM 98.6% | [9]; at 100.0 µM 95% | [10]; [18] 91% | [10]; at 50.0 µM 94.8% | [11]; at 33.0 µM 81% | [11]; [18] 99% | [11]; at 50.0 µM 99% | [11]; at 100.0 µM 96% | [12]; at 33.0 µM 89% | [12]; at 100.0 µM 97% | [13]; at 33.0 µM 73% | [13]; at 100.0 µM 98% | [14]; at 33.0 µM 94% | [14]; at 100.0 µM 97% | [15]; [18] 98% | [15]; at 50.0 µM 98.8% | [16]; at 33.0 µM 92% | [16]; at 100.0 µM 96%
inactive: [1]; at 1.2 µM 0% | [1]; at 3.7 µM 3% | [1]; at 11.0 µM 20% | [2]; at 1.2 µM 1% | [2]; at 3.7 µM 4% | [2]; at 11.0 µM 14% | [2]; at 33.0 µM 61% | [3]; at 1.2 µM -1% | [3]; at 3.7 µM 4% | [3]; at 11.0 µM 9% | [3]; at 33.0 µM 24% | [3]; at 100.0 µM 50% | [4]; at 1.2 µM 1% | [4]; at 3.7 µM 2% | [4]; at 11.0 µM 23% | [5]; at 1.2 µM 1% | [5]; at 3.7 µM 1% | [5]; [17] -5% | [5]; at 11.0 µM 20% | [5]; at 33.0 µM 68% | [6]; at 1.2 µM 4% | [6]; at 3.7 µM 8% | [6]; [17] 8% | [6]; at 11.0 µM 27% | [7]; at 1.2 µM -2% | [7]; at 3.7 µM -1% | [7]; at 11.0 µM 12% | [7]; at 33.0 µM 43% | [8]; [17] 28% | [9]; at 1.2 µM -3% | [9]; at 3.7 µM -1% | [9]; at 11.0 µM 1% | [9]; at 33.0 µM 47% | [10]; [17] 34% | [11]; at 1.2 µM 2% | [11]; at 3.7 µM 13% | [11]; [17] 14% | [11]; at 11.0 µM -19% | [12]; at 1.2 µM 1% | [12]; at 3.7 µM 5% | [12]; at 11.0 µM 25% | [13]; at 1.2 µM 7% | [13]; at 3.7 µM 9% | [13]; at 11.0 µM 29% | [14]; at 1.2 µM 9% | [14]; at 3.7 µM 23% | [14]; at 11.0 µM 66% | [15]; [17] 9% | [16]; at 1.2 µM 9% | [16]; at 3.7 µM 14% | [16]; at 11.0 µM 28%
